Avidin fluor: compound fluoresces at 488/530 nm on avidin beads | compound fluorescence 488/530 nm, flow cytometry; hits give high values | fluorescence (KMESF) at 10 µM | 220,000 tested, 0.38% active | AID 1775; in the data active = fluorescence above about 47
GSH bead fluor: compound fluoresces at 488/530 nm on GSH beads; GSH beads flow cytometry, compound fluorescence 488/530 nm; hits give high values; fluorescence (KMESF) at 10 µM; 190,000 tested, 0.25% active; AID 1776; in the data active = fluorescence above about 89;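 note: glutathione beads carrying GST-tagged Bcl family fusion proteins plus one bare bead set; values are compound well signal with DMSO vehicle wells as background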
RGS16-Gao HTS: RGS16-Galphao interaction regulator (human); bead-based flow cytometry RGS16-Galphao binding, fluorescence; actives lie on both sides; binding response (% of control), % at 10 µM; 220,000 tested, 0.38% active; AID 1441;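 note: Galphao activated by GDP with aluminum fluoride before binding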
Target sequence (O15492 whole entry, looked up): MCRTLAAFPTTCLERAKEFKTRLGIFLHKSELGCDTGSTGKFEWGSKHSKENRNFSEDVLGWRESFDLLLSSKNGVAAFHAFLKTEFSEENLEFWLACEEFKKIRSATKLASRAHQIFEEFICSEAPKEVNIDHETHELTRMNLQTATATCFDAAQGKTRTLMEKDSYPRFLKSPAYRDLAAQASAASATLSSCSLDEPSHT
Target sequence (P09471 whole entry, looked up): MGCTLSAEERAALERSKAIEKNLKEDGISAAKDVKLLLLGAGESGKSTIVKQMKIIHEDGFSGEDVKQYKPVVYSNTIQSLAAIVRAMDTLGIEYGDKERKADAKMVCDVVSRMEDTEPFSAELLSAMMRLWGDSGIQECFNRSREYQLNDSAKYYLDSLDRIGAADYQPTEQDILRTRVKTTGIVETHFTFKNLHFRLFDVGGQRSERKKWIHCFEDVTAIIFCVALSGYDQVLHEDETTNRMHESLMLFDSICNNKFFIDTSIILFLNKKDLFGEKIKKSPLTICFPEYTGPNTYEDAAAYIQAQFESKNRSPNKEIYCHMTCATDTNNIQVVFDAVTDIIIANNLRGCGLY
RGS7-Gao reg: human RGS7-Galphao interaction regulation; P09471; Multiplexed bead flow cytometry, RGS7-Galphao binding; actives lie on both sides; binding response (% of control), % at 10 µM; 220,000 tested, 0.35% active; in the data active = binding response below about 49% or above about 150%; inconclusive = no clear call, values can overlap the other calls; inactive = in between;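 note: fluorescent Galphao held in activated GDP-AlF4 state binding bead-coupled RGS7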
Target sequence (P09471 whole entry, looked up): as above
RGS4-Gao reg: human RGS4-Galphao interaction regulation; 220,000 tested, 0.33% active; Multiplexed bead flow cytometry, RGS4-Galphao binding; actives lie on both sides; P09471; binding response (% of control), % at 10 µM; AID 1415; in the data active = binding response below about 49% or above about 150%; inactive = in between;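 note: fluorescent Galphao activated with aluminum fluoride binding bead-coupled RGS4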
RGS8-Gao reg: regulators of human RGS8-Galphao interaction; multiplexed bead flow cytometry, RGS8-Galphao binding; actives lie on both sides; response (percent of control binding), % at 10 µM; 220,000 tested, 0.34% active; in the data active = response below about 60% or above about 140%; inactive = in between;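 note: Galphao activated as the GDP aluminium fluoride complex binding bead-coupled RGS8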
RGS4-Gao HTS: modulates binding between human RGS4 and Galphao | shares compounds with RGS16-Gao HTS | multiplexed bead flow cytometry, RGS–Galpha-o binding | RGS4–Galpha-o binding response, % at 10 µM | 1,600 tested, 99% active | AID 1504;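 note: fluorescently labeled Galpha-o bound to GDP with aluminium fluoride binding biotinylated RGS beads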
Biotin-avidin: counter-screen: compounds disrupting biotin binding to avidin beads; shares compounds with RGS16-Gao HTS; streptavidin beads, fluorescein-biotin binding, flow cytometry; inhibition, % at 10 µM; 1,700 tested, under 10 active; AID 1783;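 active = inhibition above 50%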;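 note: median green fluorescence of gated singlet beads compared with DMSO control wells; 0% = DMSO wells and 100% = complete loss of bead fluorescence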
RGS8-Gao single: RGS8-Galphao interaction regulation, single point confirmation | binding response (% of control), % at 10 µM | 1,700 tested, 3% active | shares compounds with RGS16-Gao HTS | bead-based flow cytometry RGS8-Galphao binding, fluorescence; actives lie on both sides | AID 1836; in the data active = binding response below about 72% or above about 130%; inactive = in between;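 note: Galphao activated as GDP AlF4 complex before binding bead RGS8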
RGS7-Gao single: RGS7-Galphao interaction regulation, single point confirmation. shares compounds with RGS16-Gao HTS. bead-based flow cytometry RGS7-Galphao binding; actives lie on both sides. response (percent of control binding), % at 10 µM. 1,700 tested, 7.8% active; in the data active = response below about 75% or above about 130%; inactive = in between;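 note: fluorescent Galphao activated with GDP and aluminum fluoride binding bead-coupled RGS7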
RGS16-Gao single: RGS16-Galphao interaction regulation, single point confirmation; shares compounds with RGS16-Gao HTS; bead-based flow cytometry, RGS16-Galphao binding; actives lie on both sides; response (% of control binding), % at 10 µM; 1,700 tested, 4% active; AID 1838; in the data active = response below about 74% or above about 130%; inactive = in between;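 note: Galphao activated as the GDP aluminium fluoride complex binding bead-coupled RGS16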
RGS4-Gao single: RGS4-Galphao interaction regulation, single point confirmation. 1,700 tested, 4% active. binding response (% of control), % at 10 µM. shares compounds with RGS16-Gao HTS. RGS4-Galphao binding, multiplexed bead flow cytometry; actives lie on both sides; in the data active = binding response below about 74% or above about 130%; inactive = in between
RGS19-Gao single: confirmation of regulators of human RGS19-Galphao interaction. shares compounds with RGS16-Gao HTS. bead-based flow cytometry RGS19-Galphao binding; actives lie on both sides. response (percent of control binding), % at 10 µM. 1,700 tested, 5% active. AID 1841; in the data active = response below about 50% or above about 160%; inactive = in between;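 note: 100% = no compound control and 0% = blank background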
* marks the source's active call; other numbers are inactive results; [ ] = another dose, or the depositor's remark. Shown are actives, neighbours in structure and some others; about 1.2% of the full set was active somewhere. Unless noted, the rule behind the calls is not given here.

For O=C1N/C(=N/S(=O)(=O)Cc2ccccc2)S/C1=C/c1ccc2c(c1)OCO2 the results were Avidin fluor 8, RGS16-Gao HTS 110.8, RGS7-Gao reg inconclusive, RGS4-Gao reg 106.5 and RGS8-Gao reg 105.3.
Screening Cc1cc2c3c(ccc(C)c3n1)N=CN2c1ccccc1 returned GSH bead fluor 20, Biotin-avidin -0.4, RGS8-Gao single 99.6, RGS7-Gao single 80.0, RGS16-Gao single 92.3, RGS4-Gao single 92.2 and RGS19-Gao single 86.9.
Screening O=C(C[n+]1ccc(Cc2ccccc2)cc1)Nc1ccccc1 returned Avidin fluor 9, GSH bead fluor 10, RGS16-Gao HTS 93.1, RGS7-Gao reg inconclusive, RGS4-Gao reg 93.8 and RGS8-Gao reg 96.5.
For O=C(Nc1cccc(O)c1)c1noc2c1CCCCC2 the results were GSH bead fluor 32, Biotin-avidin 1.3, RGS8-Gao single 106.6, RGS7-Gao single 105.5, RGS16-Gao single 110.5, RGS4-Gao single 103.0 and RGS19-Gao single 103.2.
For COc1ccc(C2=NN(C(=S)Nc3ccccc3)C(c3ccccc3)C2)cc1 (stereo not given) the results were Avidin fluor 12, GSH bead fluor 11, RGS16-Gao HTS 385.0*[activator], RGS7-Gao reg 118.2, RGS4-Gao reg 116.8, RGS8-Gao reg 134.1, RGS4-Gao HTS 116.8*, Biotin-avidin -0.4, RGS8-Gao single 106.5, RGS7-Gao single 102.3, RGS16-Gao single 109.0, RGS4-Gao single 104.8 and RGS19-Gao single 118.1.
CCn1c(Cc2ccccc2)nnc1SCC(=O)Nc1ccc(C)cc1 was read as Avidin fluor 5, GSH bead fluor 16, RGS16-Gao HTS 107.6, RGS7-Gao reg 100.4, RGS4-Gao reg 97.2 and RGS8-Gao reg 100.1.
Screening CCOC(=O)C1(CC2CC2)CCN(Cc2cnc(-c3ccc(OC)cc3)nc2)CC1 returned Avidin fluor 3, GSH bead fluor 10, RGS16-Gao HTS 98.2, RGS7-Gao reg 97.8, RGS4-Gao reg 99.4 and RGS8-Gao reg 98.0.
For CNC(=O)/C(C#N)=C/c1cc(C)n(-c2ccc(N3CCOCC3)cc2)c1C the results were Avidin fluor 114*, RGS16-Gao HTS 216.3*[activator], RGS7-Gao reg inconclusive, RGS4-Gao reg 253.6*[activator], RGS8-Gao reg 103.8, Biotin-avidin -0.6, RGS8-Gao single 101.9, RGS7-Gao single 92.4, RGS16-Gao single 96.3, RGS4-Gao single 95.0 and RGS19-Gao single 107.3.
For CC(=O)N1CCc2cc(S(=O)(=O)NC(Cc3ccccc3)C(=O)Nc3cc(C)ccn3)ccc21 (stereo not given) the results were Avidin fluor 5, GSH bead fluor 34, RGS16-Gao HTS 940.5, RGS7-Gao reg 117.7, RGS4-Gao reg 129.4, RGS8-Gao reg 153.4*[activator], RGS4-Gao HTS 129.4*, Biotin-avidin inactive, RGS8-Gao single 100.4, RGS7-Gao single 100.8, RGS16-Gao single 101.7, RGS4-Gao single 102.4 and RGS19-Gao single 104.8.
For CCCCN(C)C(=O)Cn1cnc2sc(C)cc2c1=O the results were Avidin fluor 110*, GSH bead fluor 21, RGS16-Gao HTS 114.0, RGS7-Gao reg 154.9*[activator], RGS4-Gao reg 109.4, RGS8-Gao reg 97.6 and RGS4-Gao HTS 109.4*.
Cc1ccc(C(=O)COC(=O)CCc2ccc(S(=O)(=O)N3CCCCC3)cc2)cc1 was read as Avidin fluor 25, GSH bead fluor 10, RGS16-Gao HTS 104.1, RGS7-Gao reg 102.8, RGS4-Gao reg 101.2 and RGS8-Gao reg 98.2.
Cc1ccc(C2=N/C(=C\N3CCCCC3)C(=O)O2)cc1 was read as Avidin fluor 89*, GSH bead fluor 31, RGS16-Gao HTS 204.3*[activator], RGS7-Gao reg 168.6*[activator], RGS4-Gao reg 197.7*[activator], RGS8-Gao reg 114.8, Biotin-avidin -1.7, RGS8-Gao single 100.7, RGS7-Gao single 100.6, RGS16-Gao single 100.5, RGS4-Gao single 102.7 and RGS19-Gao single 98.7.
`O=C(c1cc(-c2cccnc2)nc2ccccc12)N1CCCc2ccccc21` gave Avidin fluor 3, GSH bead fluor 10, RGS16-Gao HTS 12.7*, RGS7-Gao reg 93.7, RGS4-Gao reg 96.1, RGS8-Gao reg 87.4, RGS4-Gao HTS 96.1*, Biotin-avidin 0.6, RGS8-Gao single 103.1, RGS7-Gao single 104.5, RGS16-Gao single 104.0, RGS4-Gao single 105.1 and RGS19-Gao single 108.8.
Screening CC1CN(C(NC(=O)c2ccccc2)C(Cl)(Cl)Cl)CC(C)O1 (stereo not given) returned Avidin fluor 4, GSH bead fluor 11, RGS16-Gao HTS 103.5, RGS7-Gao reg 142.0, RGS4-Gao reg 150.1*[activator], RGS8-Gao reg 120.1, Biotin-avidin -1.1, RGS8-Gao single 104.6, RGS7-Gao single 107.2, RGS16-Gao single 106.0, RGS4-Gao single 105.4 and RGS19-Gao single 96.2.
For O=C(O)c1ccccc1CSc1nc2ccccc2n1Cc1ccccc1C(=O)O the results were Avidin fluor 6, GSH bead fluor 13, RGS16-Gao HTS 98.0, RGS7-Gao reg 99.9, RGS4-Gao reg 99.9 and RGS8-Gao reg 101.4.
For Cc1cccc(NC(=S)NC(C)C(c2ccccc2)N2CCN(C)CC2)c1C (stereo not given) the results were Avidin fluor 2, GSH bead fluor 12, RGS16-Gao HTS 100.6, RGS7-Gao reg 95.0, RGS4-Gao reg 96.2 and RGS8-Gao reg 99.3.
Screening O=C(N/N=C\c1c(O)ccc2ccccc12)c1ccc(Cn2cccn2)o1 returned Avidin fluor 1, GSH bead fluor 9, RGS16-Gao HTS 12.0*, RGS7-Gao reg 58.2, RGS4-Gao reg 56.7, RGS8-Gao reg 43.2*, RGS4-Gao HTS 56.7*, Biotin-avidin -1.3, RGS8-Gao single 93.8, RGS7-Gao single 88.0, RGS16-Gao single 90.2, RGS4-Gao single 92.6 and RGS19-Gao single 127.7.

Bioassay records (PubChem BioAssay)
